High-throughput results deposited in PubChem by National Center for Advancing Translational Sciences (NCATS).
JMJD2A Tudor inh: blocks the human JMJD2A Tudor domain; O75164; AlphaScreen JMJD2A-Tudor / H3K4me3 peptide binding; 390,000 compounds, 4.4% hits; Potency, µM (doses to about 114 µM), usual class: inhibitors; AID 504339; also: nearly all actives have a fitted effect of over 50% in size
BAZ2B block: BAZ2B (human) inhibition. Q9UIF8. AlphaScreen BAZ2B-H3K14Ac peptide displacement. Potency, µM (doses to about 114 µM), actives largely listed as inhibitors. 360,000 compounds, 4.4% hits. AID 504333; also: nearly all actives have a fitted effect of over 60% in size
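AlphaScreen luminescence quantifies BAZ2B engagement of H3K14Ac peptide; the protein and biotinylated peptide are both at 50 nM final, buffer PBS pH 7.4 with 0.01% Tween-20, all steps at room temperature.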
CtBP-E1A inh: CtBP/E1A binding inhibition; AlphaScreen GST-E1A/His-CtBP binding, 1536-well; active compounds read low; activity change, % (no concentration beside the values); 340,000 compounds, 0.49% hits; AID 651724; in the data active = activity change below about -65%; inconclusive = mostly about -30% to -63%
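GST-E1A and His-tagged CtBP (125 nM each as 5X stock) were preincubated with pin-transferred compound for 2 h at 37 °C in the dark, then glutathione donor and nickel acceptor beads were added for 1 h before AlphaScreen reading.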
Six1-Eya2 inh: blocks human Six1 binding to Eya2; activity change, % (concentration not given with the values); AlphaScreen GST-Six1/His-Eya2 binding, biochemical; active compounds read low; 360,000 compounds, 0.56% hits; in the data active = activity change below about -65%; inconclusive = mostly about -30% to -63%
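AlphaScreen with GST-Six1 and His-Eya2 (5X mix: 250 nM and 500 nM), glutathione donor and nickel acceptor beads; buffer 50 mM Tris pH 8.0, 300 mM NaCl, 1 mM TCEP; 1 h at 37 C in the dark.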
G9a block: inhibitors of human histone lysine methyltransferase G9a; Q96KQ7; G9a H3K9 monomethylation, AlphaScreen, 2 h; Potency, µM (highest dose often 102 µM), usual class: inhibitors; 350,000 compounds, 8.8% hits; AID 504332; also: nearly all actives have a fitted effect of over 75% in size
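G9a (20 nM) was preincubated 15 min with compound, then reacted 2 h at room temperature with 500 nM biotin-H3K9 peptide and 20 µM SAM. Monomethyl-H3K9 detected by AlphaScreen using anti-H3K9me1 antibody.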
HP1b chromo inh: blocks HP1-beta chromodomain binding to methylated histone tails. P83916. AlphaScreen HP1-beta / biotin-H3K9me3 peptide binding. Potency, µM (highest dose often 114 µM), actives largely listed as inhibitors. 390,000 compounds, 0.56% hits. AID 540317; also: nearly all actives have a fitted effect of over 70% in size
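Compound inhibition of the preformed complex between 50 nM HP1-beta and 50 nM biotinylated H3K9me3 peptide was read by AlphaScreen. Buffer was PBS pH 7.4 with 0.01% Tween-20. Incubations ran 30 min at room temperature, with 10 ug/mL donor/acceptor beads.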
A number is an active result; – = inactive; ? = inconclusive; · = no result shown; [ ] = dose if it differs, or a comment. Only some compounds are listed: those with a hit (about 10% of all), similar ones and a draw of the others. Unless noted, calls follow the shape of the dose curve; as a rule, active = well fitted inhibition curve with a large enough effect; inconclusive = small, poorly fitted or top-dose-only effect; inactive = no such curve, though single readings can be large or run the other way.

SMILES	JMJD2A Tudor inh	BAZ2B block	CtBP-E1A inh	Six1-Eya2 inh	G9a block	HP1b chromo inh
Cc1cc(N2CCN(C)CC2)nc2ccc(NC(=S)N3CCN(c4ccccn4)CC3)cc12	?	?	–	–	50µM	–
Cc1cc(C)cc(-n2c(SCC(=O)Nc3nnc(C)s3)nc3c([nH]c4ccccc43)c2=O)c1	–	–	·	·	–	–
Cc1ccc2nc(-c3c[nH]c4ccccc34)c(Nc3ccccc3C)n2c1	–	–	·	·	–	–
COc1ccccc1S(=O)Cc1ccc(C(=O)NCc2ccccc2Cl)o1 (stereo unspecified)	35.5µM	–	–	–	3.55µM	–
CCOc1[nH]n(-c2ccccc2)c(=O)c1C=Nc1ccc(C)cc1	–	?	–	–	–	–
CCN(CC)C(=O)c1ccc(/C=C/c2c[nH]c3ccccc23)[n+](C)c1	?	–	–	–	3.16µM	–
CCc1nc2ccc(C(=O)Nc3cccc(NS(C)(=O)=O)c3)cn2c1N(C)CCN1CCOCC1	·	·	–	–	·	·
O=C(O)c1ccc(Nc2cccc(F)c2)c([N+](=O)[O-])c1	–	–	–	–	–	–
Cc1nc([N+](=O)[O-])c(C(=O)OCc2ccccc2)n1C	–	–	–	–	–	–
N#Cc1c(N2CCN(c3ccc(F)cc3)CC2)nc(N)c2c(N)nc3c(c12)CC(=O)N3C1CC1	–	?	-78	-82	?	–
COc1cc(NC(=O)c2ccc([N+](=O)[O-])o2)ccc1NC(=O)c1ccco1	–	?	·	–	?	–
Oc1ccccc1/C=N/N1CCN(c2ccccn2)CC1	?	?	–	–	–	–
O=c1cnnc(N/N=C/c2ccccn2)[nH]1	3.2µM	8.9µM	-97	-92	–	–
Cc1nc2ccccc2c(=O)n1NC(=O)c1ccco1	–	–	–	–	–	–
CCN(c1cccc2ccccc12)S(=O)(=O)c1cccs1	–	·	–	–	·	–
COc1ccc(-n2c(/C=C/c3cc(OC)c(OC)cc3OC)nc3cc4ccccc4cc3c2=O)cc1Cl	?	28µM	·	·	–	–
COc1ccc2[nH]c(C(=O)O)c(CCN3C(=O)c4cccc([N+](=O)[O-])c4C3=O)c2c1	–	79.4µM	–	–	?	–
NC(=O)CCC1NC(=O)C(Cc2ccccc2)NC(=O)C(Cc2ccc(O)cc2)NC(=O)CCSSCC(C(=O)N2CCCC2C(=O)NC(CCCN=C(N)N)C(=O)NCC(N)=O)NC(=O)C(CC(N)=O)NC1=O (stereo unspecified)	·	·	·	·	–[12.7 µM]	·
CCOCCCNC(=O)C(c1ccc(C)cc1)N(Cc1ccc2c(c1)OCO2)C(=O)c1ccc(NC(C)=O)cc1 (stereo unspecified)	–	–	·	·	–	–
CC1CCN(CC(O)COC2CC(C)CC(C)(C)C2)CC1 (stereo unspecified)	–	·	–	–	·	–
CC1CCN(C(=O)CN2CCSc3ccc(S(=O)(=O)N(C)C)cc32)CC1	–	–	·	·	–	–
Cc1ccc(NC(=O)CCC(=O)OCc2ccc(Br)cc2)cc1	79µM	–	–	–	–	–
Cc1cc(NC(=O)Cn2nc(-c3ccccc3F)ccc2=O)ccc1-n1cnnn1	–	–	–	–	56µM	–
Cc1ccc(N2CCN(S(=O)(=O)c3nnc(NC(=O)c4ccco4)s3)CC2)cc1	–	–	–	–	28µM	–
CCCC(=O)NC(NC(=S)Nc1ccc(S(N)(=O)=O)cc1)C(Cl)(Cl)Cl (stereo unspecified)	–	–	–	–	44.7µM	–
SMILES	JMJD2A Tudor inh	BAZ2B block	CtBP-E1A inh	Six1-Eya2 inh	G9a block	HP1b chromo inh
COc1cc(/C=N/NC(=O)Cn2nnc3ccccc32)ccc1O	–	–	·	–	–	–
CC(=O)c1cccc(NC2c3ccccc3C(=O)N2Cc2ccc3c(c2)OCO3)c1 (stereo unspecified)	–	–	–	–	?	–
COc1ccc2c(c1)C(=NNc1ccc(C(=O)O)cc1)c1cc(OC)ccc1-2	50µM	40µM	·	–	?	?
COc1cc(/C=N/NC(=O)CSc2cc(C)c(Br)cc2C)ccc1O	–	–	–	–	–	–
COC(=O)C1(Cc2ccccc2)NC(c2ccccc2C)C2C(=O)N(c3ccc4c(c3)OCO4)C(=O)C21 (stereo unspecified)	–	–	–	–	0.79µM	–
CSc1ccccc1C(=O)NCC(c1ccco1)N(C)C (stereo unspecified)	–	–	–	–	40µM	–
O=C(NCCS(=O)(=O)N1CCN(c2ccc(F)cc2)CC1)C(c1ccccc1)c1ccccc1	–	–	·	·	–	–
COc1ccccc1CNC(=O)c1ccc(-c2ccccc2C(F)(F)F)o1	–	–	·	–	?	–
CN1CCN(S(=O)(=O)c2cccc([N+](=O)[O-])c2)CC1	–	·	–	–	·	–
CC(C)CC(=O)N1CCN(Cc2ccc3ccccc3c2)CC1	25µM	?	·	–	–[0.501 µM]	?
CCC(Sc1ccc2nnc(-c3cccnc3)n2n1)C(=O)O (stereo unspecified)	–	–	–	–	50.1µM	–
O=c1[nH]c(CN2CCc3ccccc32)nc2scc(-c3cccs3)c12	–	–	–	–	17.8µM	–
CC1CCCN(c2ccc(C(=O)Nc3ccc4c(c3)OCO4)cc2[N+](=O)[O-])C1 (stereo unspecified)	?	?	?	?	22µM	?
CC(=O)NC(C)c1cc(Cl)c2ccccc2c1O (stereo unspecified)	–	–	·	·	–[0.501 µM]	–
Cc1ccc(C(=O)NCC(=O)OCC(=O)c2cccc3ccccc23)cc1	–	·	·	·	·	–
COc1ccc(Cl)cc1NC(=O)CSc1nnc(Cc2cccn2C)n1-c1ccc(F)cc1	?	?	–	–	45µM	–
CC1CC(C)CN(CCCNC(=O)c2ccc(N3CCCC3=O)cc2)C1 (stereo unspecified)	–	–	·	–	7.9µM	–
COC(=O)c1sc(-c2ccc(C(C)(C)C)cc2)cc1NC(=O)c1ccccc1C(=O)O	–	79µM	–	–	–	–
O=C(CCC(=O)c1ccc(Cl)s1)Nc1ncccc1O	56.2µM	56.2µM	–	–	?	–
COc1ccc(-c2nc(NC(=O)c3ccccc3)sc2-c2ccc([N+](=O)[O-])cc2)cc1	–	–	–	–	–	–
